# Bioassay records from PubChem.
# SMN2 splice enh: enhancers of SMN2 splice variant expression | AID 1458 | HEK293 SMN2-luciferase splicing reporter, luminescence, 30-36 h | 2.8% of 210,000 active | Potency, µM (top dose mostly 46.1 µM), for inactives: at the top dose activity change, positive = activation, usual class: activators; also: % of control where 0% means no effect; nearly all actives have a fitted effect of over 55% in size
#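 qHTS luciferase splicing reporter: luminescence rises when SMN2 exon 7 is included in transfected HEK293 cells. Compound exposure lasted 30-36 h at 37C, with 4.5 mM final sodium butyrate as control, followed by a ONE-Glo read.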
# ELG1 genotoxic: genotoxicity induction in ELG1-luciferase HEK293T cells. Potency, µM (series often up to 46 µM), for the others: top-dose activity change, positive = activation, actives largely listed as activators. 1.3% of 330,000 active. HEK293T ELG1-luciferase reporter, luminescence, 16 h; also: % of control where 0% means no effect; nearly all actives have a fitted effect of over 60% in size
#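 Genotoxic stress is detected as increased luminescence from luciferase-tagged ELG1 in HEK293T cells, measured with ONE-Glo after a 16 hr treatment at 37 °C.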
# Rab9 prom act: Rab9 promoter activation. Huh7 Rab9 promoter-luciferase reporter, luminescence, 24 h. Potency, µM (doses to about 9.22 µM), inactives show at the top dose activation, negative = inhibition, usual class: activators. 2.8% of 320,000 active; also: % of control where 0% means no effect; nearly all actives have a fitted effect of over 60% in size
#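 Luminescence from Amplite-detected luciferase (10 minutes, ambient) reports Rab9 promoter activation. Before that, stable Rab9-luciferase Huh7 cells (1500/well, reduced-serum OP-MEM I plus 10% FBS) were exposed to compound for 24 hours at 37C.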
# FLuc counter: firefly luciferase modulation, counter-screen for miR-21 project. 6.9% of 360,000 active. AID 588342. P08659. purified FLuc, Km substrates, luminescence inhibition. Potency, µM (titrated, usually from 57.5 µM), inactives show at the highest dose activity change, negative = inhibition, usual class: inhibitors;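 also: plate controls were vehicle for no effect and reference inhibitor for full effect; nearly all actives have a fitted effect of over 55% in size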
# Target sequence (P08659 whole entry, looked up): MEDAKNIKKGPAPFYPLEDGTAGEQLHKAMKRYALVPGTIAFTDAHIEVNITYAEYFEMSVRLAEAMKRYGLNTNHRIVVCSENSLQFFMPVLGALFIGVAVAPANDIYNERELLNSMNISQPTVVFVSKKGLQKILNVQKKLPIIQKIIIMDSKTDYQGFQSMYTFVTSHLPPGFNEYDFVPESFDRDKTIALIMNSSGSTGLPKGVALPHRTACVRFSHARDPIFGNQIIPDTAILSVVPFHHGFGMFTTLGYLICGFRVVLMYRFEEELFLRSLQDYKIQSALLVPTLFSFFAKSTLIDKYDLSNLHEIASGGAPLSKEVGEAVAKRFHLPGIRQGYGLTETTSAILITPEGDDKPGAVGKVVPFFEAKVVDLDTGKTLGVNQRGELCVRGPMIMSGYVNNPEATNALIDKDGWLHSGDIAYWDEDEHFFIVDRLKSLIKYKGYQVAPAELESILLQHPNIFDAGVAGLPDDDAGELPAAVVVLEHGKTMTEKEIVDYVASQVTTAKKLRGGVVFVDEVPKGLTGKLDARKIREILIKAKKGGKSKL
#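 Biochemical qHTS of compounds, final roughly 60 µM downward over six points, against 10 nM purified firefly luciferase using Km concentrations of substrates (10 uM D-luciferin, 10 uM ATP) in Tris acetate pH 7.5 buffer; luminescence output.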
# ELG1 DNA repair: inhibitors of ELG1-dependent DNA repair in HEK293T cells | HEK293T ELG1-luciferase reporter, luminescence, 16 h; DNA damage induced by 5-fluorouridine | 2.3% of 330,000 active | Potency, µM (top dose mostly 46.1 µM), for the others: at the highest dose activity change, negative = inhibition, usual class: inhibitors; also: % is scaled to controls: 0 for no effect and ±100 for the full control effect; nearly all actives have a fitted effect of over 55% in size
#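 Cells (2,000 per well) received 5-fluorouridine plus test compound or DMSO and were incubated 16 hr at 37 °C, 5% CO2. Luciferase activity was read by luminescence 30 min after ONE-Glo addition; signal suppression marked inhibition of damage-induced ELG1 function.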
# NPC1 prom act: NPC1 promoter activation; 2.4% of 320,000 active; Huh7 NPC1 promoter luciferase reporter, 24 h; Potency, µM (top dose mostly 9.22 µM), for inactives: at the top dose activation, most hits filed as activators; AID 485313; also: % of control where 0% means no effect; nearly all actives have a fitted effect of over 60% in size
#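 Compounds in DMSO were transferred onto Huh7 NPC1-luciferase reporter cells pre-incubated 2 h; after 24 h at 37 °C, Amplite reagent was dispensed and luminescence recorded 10 min later.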
# ELG1 FLuc counter: luciferase inhibition in cell-free luciferin readout for ELG1 hits | shares compounds with ELG1 DNA repair | cell-free firefly luciferase luminescence counter-screen, ViewLux | Potency, µM (series often up to 46.1 µM), for the others: top-dose activity change, negative = inhibition, usual class: inhibitors | 3% of 350 active; also: % is scaled to controls: 0 for no effect and ±100 for the full control effect
# ELG1 unstim viab: counter-screen for ELG1 repair inhibitors: unstimulated cell viability; Potency, µM (series often up to 45.9 µM), without a hit: at the top dose activity change, negative = loss of viability, usual class: cytotoxic; 8% of 900 active; cell viability counter-screen, unstimulated, luminescence; shares compounds with ELG1 DNA repair;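 also: compound exposure lasted 16 hours before reading; % is scaled to controls: 0 for no effect and ±100 for the full control effect; nearly all actives have a fitted effect of over 55% in size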
# FLuc biochem: inhibits purified firefly luciferase, counter-screen for ELG1 hits; shares compounds with ELG1 DNA repair; purified firefly luciferase, luminescence counter-screen; Potency, µM (titrated, usually from 57.5 µM), for inactives: at the top dose activity, negative = inhibition, hits mostly inhibitors; 10% of 350 active; AID 624253; also: % is scaled to controls: 0 for no effect and ±100 for the full control effect
# An asterisk follows results filed as active; u = inconclusive; x = no result shown; [ ] = another dose, or the depositor's remark. Only some compounds are listed: those with a hit (about 9.3% of all), similar ones and a draw of the others. Calls follow the shape of the dose curve; as a rule, active = well fitted curve in the direction sought with a large enough effect; inconclusive = small, poorly fitted or top-dose-only effect, or another doubt; inactive = no such curve, though single readings can be large; an effect the other way counts as inactive or inconclusive. Potency is read from the fitted curve at half-maximal effect.
SMILES,SMN2 splice enh,ELG1 genotoxic,Rab9 prom act,FLuc counter,ELG1 DNA repair,NPC1 prom act,others
CCCC(CCC)C(=O)OC1C[C@H]2CC[C@@H](C1)[N+]2(C)C (some centres not stated),-26.2%,3.3%,-2.1%,5.9%,5.1%,-1.0%,
CCC(Sc1ccccc1)C(=O)OC1CC2CCC(C1)N2C (configuration not stated),-17.6%,x,x,x,x,x,
CCCCOC(=O)c1ccccc1N,-6.2%,x,x,x,x,x,
CN(C(=O)Oc1ccc(C(C)(C)C)cc1)c1ccccc1,11.7%,u,u,23.9µM*,u,20.0%,
O=C1NC(=O)C(=Cc2cc3c(cc2[N+](=O)[O-])OCO3)C(=O)N1,3.3%,-0.3%,0.8%,-23.0%,15.6%,0.2%,
O=C(CSc1nnc(NC(=O)c2cccc(F)c2)s1)NCc1ccco1,x,25.9%,u,3.38µM*,u,u,
Nc1c(C(=O)NCCN2CCOCC2)c2nc3ccccc3nc2n1Cc1ccco1,-10.5%,3.4%,3.4%,-1.0%,20.6µM*,-1.7%,
O=C(CN1CCCCC1)c1ccccc1F,6.3%,-1.3%,3.6%,3.0%,-1.2%,-21.7%,
COc1ccc(N2C(=O)CS(=O)C(c3ccccc3)C2=O)cc1 (configuration not stated),4.2%,13.9%,12.2%,23.9µM*,15.3%,12.4%,
CCCCCCn1c(O)c(C=NC2CCN(Cc3ccccc3)CC2)c(=O)[nH]c1=O,-59.8%,-8.4%,-14.0%,7.6%,20.6µM*,-4.4%,
CCN(CC)c1ccc(/C=C/[N+](=O)[O-])cc1,14.0%,u,-2.8%,19µM*,u,-5.9%,
CC1=NN(c2ccccc2)C(=O)C1/C=C1\C(=O)NC(=O)N(c2ccc(C)c(C)c2)C1=O (configuration not stated),5.9%,-5.9%,-3.7%,15.1µM*,-2.1%,0.4%,
CC1(C)CN=C(Nc2nc3ccccc3s2)S1,12.6µM*,5.8µM*,0.631µM*,3.38µM*,u,1.78µM*,
COC(=O)c1ccccc1N,-13.2%,x,x,x,x,x,
COc1ccc(N2C(=O)CC(N3CCC(n4c(=O)[nH]c5ccccc54)CC3)C2=O)cc1 (configuration not stated),-5.0%,1.9%,-4.9%,0.3%,0.4%,5.9%,
NCCSC(c1ccccc1)c1ccccc1,-9.7%[9.22 µM],x,x,x,x,x,
Cc1cc(=O)oc2cc(OCC(=O)N3CCN(C(C)c4ccccc4)CC3)c(Cl)cc12 (configuration not stated),x,-3.6%,-3.0%,3.8%,20.6µM*,0.2%,
O=C(Nc1ccccc1)Oc1ccccc1,25.0%,4.3%,1.4%,-10.9%,20.8%,-2.6%,
O=C(Nc1ccccc1Cl)OC1CN2CCC1CC2 (configuration not stated),x,1.5%,-1.6%,-6.6%,u,-0.8%,
CC(=O)N1CCN(c2ccc(OCC3CO[C@@](Cn4ccnc4)(c4ccc(Cl)cc4Cl)O3)cc2)CC1 (some centres not stated),-68.6%,x,x,x,x,x,
